# Reference: the supplement of paper PMC11732987, “Enantioselective OTUD7B fragment discovery through chemoproteomics screening and high-throughput optimisation” (Communications Chemistry, 2025)
# A number with no mark means an inactive call.
# What was measured:
# Experiment in all cases: log2 ratio of Biotin-Ahx-Ub-VS probe labelling (fragment/DMSO); higher = less target engagement (more negative = stronger competition), active = hit call of the paper (q ≤ 0.05, log2 ratio ≤ -1)
# Settings in all cases: compound concentration: 200 uM; treatment time: 3 h
# [1] = target: T1, ALG13 (UniProt Q9NP73)
# T1 sequence (whole entry): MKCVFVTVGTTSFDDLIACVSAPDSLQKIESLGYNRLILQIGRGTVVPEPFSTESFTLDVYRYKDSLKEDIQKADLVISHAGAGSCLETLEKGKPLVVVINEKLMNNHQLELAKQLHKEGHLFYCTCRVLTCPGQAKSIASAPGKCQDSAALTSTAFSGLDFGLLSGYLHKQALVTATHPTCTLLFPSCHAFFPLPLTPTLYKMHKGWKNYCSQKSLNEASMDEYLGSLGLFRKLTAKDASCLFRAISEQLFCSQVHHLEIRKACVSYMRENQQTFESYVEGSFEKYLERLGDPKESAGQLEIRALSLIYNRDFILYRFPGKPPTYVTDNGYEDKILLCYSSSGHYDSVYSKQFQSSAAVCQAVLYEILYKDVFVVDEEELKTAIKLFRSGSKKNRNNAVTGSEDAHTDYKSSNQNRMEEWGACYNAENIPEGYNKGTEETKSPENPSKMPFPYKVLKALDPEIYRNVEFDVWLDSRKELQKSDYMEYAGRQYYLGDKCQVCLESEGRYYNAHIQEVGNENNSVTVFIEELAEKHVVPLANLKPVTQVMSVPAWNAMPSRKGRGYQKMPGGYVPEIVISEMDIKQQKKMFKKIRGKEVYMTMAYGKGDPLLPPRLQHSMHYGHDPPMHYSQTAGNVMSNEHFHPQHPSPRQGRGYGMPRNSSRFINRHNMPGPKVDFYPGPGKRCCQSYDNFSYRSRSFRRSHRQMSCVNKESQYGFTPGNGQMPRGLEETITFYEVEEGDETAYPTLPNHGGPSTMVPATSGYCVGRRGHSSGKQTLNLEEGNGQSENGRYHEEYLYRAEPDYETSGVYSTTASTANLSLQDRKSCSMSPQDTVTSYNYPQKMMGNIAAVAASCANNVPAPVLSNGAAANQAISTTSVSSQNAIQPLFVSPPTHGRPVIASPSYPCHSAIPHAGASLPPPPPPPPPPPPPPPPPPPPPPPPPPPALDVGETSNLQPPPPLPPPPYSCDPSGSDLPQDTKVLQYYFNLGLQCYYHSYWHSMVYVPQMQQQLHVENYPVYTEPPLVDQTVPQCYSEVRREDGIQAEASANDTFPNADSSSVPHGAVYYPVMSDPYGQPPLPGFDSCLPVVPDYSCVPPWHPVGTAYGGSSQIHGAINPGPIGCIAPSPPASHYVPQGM
# Procedure, shortened: (§1)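 Global-median-normalised Spectronaut label-free quantities were compared by unpaired t-test, and values are average log2 ratios of fragment over vehicle. Only proteins with ≥2 unique peptides were used. HEK293T lysate (495 µg per sample) was treated in triplicate with fragment at 200 µM or vehicle for 3 h and then with Biotin-Ahx-Ub-VS at 0.5 µM final for 1 h. Labelled DUBs were then NeutrAvidin-enriched, digested with LysC and trypsin, and run by diaPASEF LC-MS/MS.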
# [2] = target: ATXN3 (UniProt P54252)
# ATXN3, sequence (P54252 whole entry): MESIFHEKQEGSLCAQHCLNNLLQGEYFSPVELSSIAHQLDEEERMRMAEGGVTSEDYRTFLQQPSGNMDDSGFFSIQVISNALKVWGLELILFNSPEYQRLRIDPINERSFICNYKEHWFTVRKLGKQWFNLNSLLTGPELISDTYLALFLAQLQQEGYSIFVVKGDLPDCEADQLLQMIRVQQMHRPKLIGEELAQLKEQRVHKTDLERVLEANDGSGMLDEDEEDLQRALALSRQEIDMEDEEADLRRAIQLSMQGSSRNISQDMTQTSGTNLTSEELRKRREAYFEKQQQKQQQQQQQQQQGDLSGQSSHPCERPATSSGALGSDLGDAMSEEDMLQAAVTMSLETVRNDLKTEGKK
# Procedure, shortened: as §1
# [3] = target: T2, BAP1 (UniProt Q92560)
# T2 sequence (whole entry): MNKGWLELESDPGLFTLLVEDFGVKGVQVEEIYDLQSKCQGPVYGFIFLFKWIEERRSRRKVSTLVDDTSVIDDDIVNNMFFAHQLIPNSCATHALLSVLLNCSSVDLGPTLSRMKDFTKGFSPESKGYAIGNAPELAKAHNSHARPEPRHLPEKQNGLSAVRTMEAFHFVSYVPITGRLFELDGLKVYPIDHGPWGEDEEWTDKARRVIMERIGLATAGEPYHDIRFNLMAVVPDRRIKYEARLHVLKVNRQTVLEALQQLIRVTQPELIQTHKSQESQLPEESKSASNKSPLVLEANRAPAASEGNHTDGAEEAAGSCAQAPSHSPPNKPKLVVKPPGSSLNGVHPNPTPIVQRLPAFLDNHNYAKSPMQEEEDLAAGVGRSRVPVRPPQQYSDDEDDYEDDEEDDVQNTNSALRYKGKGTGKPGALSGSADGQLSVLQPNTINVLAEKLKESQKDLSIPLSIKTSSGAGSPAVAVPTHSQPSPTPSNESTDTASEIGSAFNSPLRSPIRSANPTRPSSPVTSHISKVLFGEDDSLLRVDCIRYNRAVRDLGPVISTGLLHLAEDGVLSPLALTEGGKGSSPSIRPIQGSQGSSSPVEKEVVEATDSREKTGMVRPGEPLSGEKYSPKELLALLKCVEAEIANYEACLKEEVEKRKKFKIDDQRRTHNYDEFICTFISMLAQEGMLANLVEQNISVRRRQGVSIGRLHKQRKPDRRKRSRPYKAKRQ
# Procedure, shortened: as §1
# [4] = target: EIF3F (UniProt O00303)
# EIF3F, sequence (O00303 whole entry): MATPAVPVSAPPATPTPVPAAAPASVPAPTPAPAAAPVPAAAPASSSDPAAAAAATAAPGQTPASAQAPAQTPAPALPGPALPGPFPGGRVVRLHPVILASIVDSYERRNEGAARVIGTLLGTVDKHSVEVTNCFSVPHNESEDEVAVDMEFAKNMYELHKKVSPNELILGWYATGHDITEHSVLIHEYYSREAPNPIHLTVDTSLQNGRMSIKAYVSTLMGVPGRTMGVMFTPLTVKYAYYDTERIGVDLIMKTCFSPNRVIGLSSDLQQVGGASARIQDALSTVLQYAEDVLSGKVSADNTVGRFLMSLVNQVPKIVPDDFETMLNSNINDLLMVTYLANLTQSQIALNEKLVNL
# Procedure, shortened: as §1
# [5] = target: EIF3H (UniProt O15372)
# EIF3H, sequence (O15372 whole entry): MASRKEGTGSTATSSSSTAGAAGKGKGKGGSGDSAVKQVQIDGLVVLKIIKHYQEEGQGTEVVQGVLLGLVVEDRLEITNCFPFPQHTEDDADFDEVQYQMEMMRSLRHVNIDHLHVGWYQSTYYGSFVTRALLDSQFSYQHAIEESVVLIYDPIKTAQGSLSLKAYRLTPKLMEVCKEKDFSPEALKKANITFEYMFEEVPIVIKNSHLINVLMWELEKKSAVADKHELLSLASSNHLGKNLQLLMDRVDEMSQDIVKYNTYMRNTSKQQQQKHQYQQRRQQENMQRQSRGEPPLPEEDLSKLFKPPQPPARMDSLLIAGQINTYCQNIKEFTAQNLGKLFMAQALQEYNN
# Procedure, shortened: as §1
# [6] = target: T3, FAM105A (UniProt Q9NUU6)
# T3 sequence (whole entry): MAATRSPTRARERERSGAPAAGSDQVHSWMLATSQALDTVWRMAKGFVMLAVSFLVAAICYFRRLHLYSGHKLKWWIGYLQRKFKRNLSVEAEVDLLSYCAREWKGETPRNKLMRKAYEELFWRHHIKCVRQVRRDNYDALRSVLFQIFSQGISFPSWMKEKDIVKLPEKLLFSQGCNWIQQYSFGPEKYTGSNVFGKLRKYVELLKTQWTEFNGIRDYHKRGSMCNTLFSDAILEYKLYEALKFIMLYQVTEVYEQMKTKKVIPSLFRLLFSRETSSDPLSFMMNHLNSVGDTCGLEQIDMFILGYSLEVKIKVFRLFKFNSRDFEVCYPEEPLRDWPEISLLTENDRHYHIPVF
# Procedure, shortened: as §1
# [7] = target: OTUB1 (UniProt Q96FW1)
# OTUB1, sequence (Q96FW1 whole entry): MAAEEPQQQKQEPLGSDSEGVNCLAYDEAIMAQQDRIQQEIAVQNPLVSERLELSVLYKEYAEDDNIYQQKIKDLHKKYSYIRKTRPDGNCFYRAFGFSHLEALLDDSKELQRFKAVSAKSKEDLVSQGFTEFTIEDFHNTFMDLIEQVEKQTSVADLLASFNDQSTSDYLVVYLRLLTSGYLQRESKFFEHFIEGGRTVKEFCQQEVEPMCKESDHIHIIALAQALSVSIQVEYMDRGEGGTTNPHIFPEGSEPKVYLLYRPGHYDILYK
# Procedure, shortened: as §1
# [8] = target: T4, OTUD4 (UniProt Q01804)
# T4 sequence (whole entry): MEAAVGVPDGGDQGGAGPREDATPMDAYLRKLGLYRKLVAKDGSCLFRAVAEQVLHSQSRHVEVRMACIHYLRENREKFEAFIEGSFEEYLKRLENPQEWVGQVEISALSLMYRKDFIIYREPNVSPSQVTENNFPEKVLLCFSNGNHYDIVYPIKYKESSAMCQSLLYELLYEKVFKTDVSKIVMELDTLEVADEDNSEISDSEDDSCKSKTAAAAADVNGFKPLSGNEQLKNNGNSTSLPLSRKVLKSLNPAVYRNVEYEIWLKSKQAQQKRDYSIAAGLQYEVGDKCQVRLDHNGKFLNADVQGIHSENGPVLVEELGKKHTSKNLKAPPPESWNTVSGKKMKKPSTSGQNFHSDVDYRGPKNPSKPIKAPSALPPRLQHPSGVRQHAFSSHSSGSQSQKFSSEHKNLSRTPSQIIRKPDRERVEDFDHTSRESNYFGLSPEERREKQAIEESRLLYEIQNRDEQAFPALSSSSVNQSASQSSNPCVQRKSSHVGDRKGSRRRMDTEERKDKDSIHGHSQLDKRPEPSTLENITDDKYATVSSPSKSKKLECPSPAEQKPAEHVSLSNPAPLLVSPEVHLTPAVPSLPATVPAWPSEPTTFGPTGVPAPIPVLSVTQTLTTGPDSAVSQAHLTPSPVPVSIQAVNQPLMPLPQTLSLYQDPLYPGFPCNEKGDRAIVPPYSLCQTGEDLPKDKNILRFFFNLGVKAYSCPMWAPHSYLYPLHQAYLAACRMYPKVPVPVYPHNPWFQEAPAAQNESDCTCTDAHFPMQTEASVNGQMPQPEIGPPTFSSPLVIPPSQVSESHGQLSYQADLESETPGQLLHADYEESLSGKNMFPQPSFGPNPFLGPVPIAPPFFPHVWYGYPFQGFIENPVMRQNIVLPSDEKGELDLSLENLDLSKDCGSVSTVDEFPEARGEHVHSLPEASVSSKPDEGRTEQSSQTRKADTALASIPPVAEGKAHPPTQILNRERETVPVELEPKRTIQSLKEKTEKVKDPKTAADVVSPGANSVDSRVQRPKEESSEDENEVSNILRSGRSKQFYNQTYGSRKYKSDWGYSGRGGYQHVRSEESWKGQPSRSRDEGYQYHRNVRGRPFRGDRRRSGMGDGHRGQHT
# Procedure, shortened: as §1
# [9] = target: T5, OTUD5 (UniProt Q96G74)
# T5 sequence (whole entry): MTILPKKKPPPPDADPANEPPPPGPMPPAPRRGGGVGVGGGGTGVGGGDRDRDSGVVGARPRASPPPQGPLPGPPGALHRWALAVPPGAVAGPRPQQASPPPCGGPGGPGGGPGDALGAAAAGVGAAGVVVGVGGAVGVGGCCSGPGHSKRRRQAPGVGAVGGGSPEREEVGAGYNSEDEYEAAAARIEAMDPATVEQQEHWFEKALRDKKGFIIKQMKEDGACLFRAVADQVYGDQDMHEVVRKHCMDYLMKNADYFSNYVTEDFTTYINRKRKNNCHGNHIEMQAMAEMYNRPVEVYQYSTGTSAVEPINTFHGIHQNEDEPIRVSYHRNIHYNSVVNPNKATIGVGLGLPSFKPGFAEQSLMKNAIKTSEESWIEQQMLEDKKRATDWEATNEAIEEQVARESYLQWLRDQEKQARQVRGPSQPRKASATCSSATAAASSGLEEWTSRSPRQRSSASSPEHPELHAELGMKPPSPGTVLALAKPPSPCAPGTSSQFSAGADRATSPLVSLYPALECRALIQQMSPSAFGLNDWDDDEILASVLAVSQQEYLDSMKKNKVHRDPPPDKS
# Procedure, shortened: as §1
smiles,measurement,setting,value
CC(NC(=O)CCl)c1noc(Cc2ccccc2)n1 (centres undefined),log2 ratio of Biotin-Ahx-Ub-VS probe labelling,[1],0.107
same,log2 ratio of Biotin-Ahx-Ub-VS probe labelling,[2],-0.275
same,log2 ratio of Biotin-Ahx-Ub-VS probe labelling,[3],-2.73 (active)
same,log2 ratio of Biotin-Ahx-Ub-VS probe labelling,[4],-0.25
same,log2 ratio of Biotin-Ahx-Ub-VS probe labelling,[5],-0.398
same,log2 ratio of Biotin-Ahx-Ub-VS probe labelling,[6],-0.027
same,log2 ratio of Biotin-Ahx-Ub-VS probe labelling,[7],0.0412
same,log2 ratio of Biotin-Ahx-Ub-VS probe labelling,[8],-0.692
same,log2 ratio of Biotin-Ahx-Ub-VS probe labelling,[9],-0.271
